Bioassay records: PubChem, National Center for Advancing Translational Sciences (NCATS)
The list is not random: actives were taken first. Their share in the collection is about 1.2%.
GLA spleen mod: inhibits or activates alpha-galactosidase in human spleen homogenate. Potency, µM (top dose mostly 80 µM), for inactives: at the top dose activity change, negative = inhibition, hits mostly inhibitors. human spleen homogenate, 4MU-alpha-Gal fluorescence, 40 min. hit rate 0.008% among 240,000;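 note: potency is the fitted concentration of half-maximal effect; 0% = enzyme with vehicle and -100% = no enzyme basal signal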
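Spleen homogenate 1 ug + cpd (titration) + 4-MU-alpha-D-galactopyranoside 1 mM; 37C 40 min; 50 mM citrate/phosphate pH 5.0, 0.01% Tween-20; stop pH 10; fluorescence 365/440; AC50 via Hill.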
HttQ103 aggreg: inhibitors of mutant huntingtin aggregate formation in PC12 cells. PC12 HttQ103-GFP aggregates, Acumen cytometry, 40 h. Potency, µM (titrated, usually from 46.1 µM), inactives show top-dose activity change, negative = inhibition, most hits filed as inhibitors. hit rate 1.1% among 220,000; note: potency is the fitted concentration of half-maximal effect; % is set by controls: 0 for no effect and ±100 for the full control effect; nearly all actives have a fitted effect of over 60% in size
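Quantitative HTS on tebufenozide-induced (100 nM) PC12 cells stably expressing polyQ103 Huntingtin exon 1–GFP. Reduction of bright GFP aggregates, detected by laser scanning cytometry after lysis, identified actives across the titration.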
GLA inh pH 4.5: inhibitors of human alpha-galactosidase A at pH 4.5. P06280. purified enzyme, 4-MU-alpha-Gal fluorescence, pH 4.5. activity change, negative = inhibition, % at 105 µM. 230,000 tested, under 10 active. AID 1467;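 note: 0% = full activity with enzyme and -100% = basal without enzyme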
Target sequence (P06280 whole entry, looked up): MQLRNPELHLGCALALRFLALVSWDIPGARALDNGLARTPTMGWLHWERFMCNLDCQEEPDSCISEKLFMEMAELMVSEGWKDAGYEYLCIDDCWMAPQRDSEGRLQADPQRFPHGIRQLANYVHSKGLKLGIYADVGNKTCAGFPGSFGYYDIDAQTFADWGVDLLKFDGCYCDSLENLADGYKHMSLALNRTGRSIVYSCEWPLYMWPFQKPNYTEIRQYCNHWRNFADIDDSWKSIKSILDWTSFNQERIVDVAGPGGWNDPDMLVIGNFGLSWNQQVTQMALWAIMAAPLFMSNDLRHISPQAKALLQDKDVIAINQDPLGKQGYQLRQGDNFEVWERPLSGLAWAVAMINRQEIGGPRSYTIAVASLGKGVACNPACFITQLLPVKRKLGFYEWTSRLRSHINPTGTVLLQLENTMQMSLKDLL
HTT ATP protect: protects HTT-Q103 PC12 cells, measured by ATP | PC12 HTT-Q103 induced, cytoprotection, ATP luminescence, 40 h | Potency, µM (doses to about 56.4 µM), inactives show cytoprotection (ATP increase), most hits filed as activators | AID 1471 | hit rate 0.14% among 230,000; note: potency is the fitted concentration of half-maximal effect; % of control where 0% means no effect; nearly all actives have a fitted effect of over 45% in size
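PC12 cells with ecdysone-inducible HTT exon 1 Q103-GFP, induced with 100 nM tebufenozide and co-treated with library compounds in a dose series (1536-well, 1500 cells/well). Cytoprotection read as ATP content by ATPlite luminescence.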
An asterisk follows results filed as active; [ ] = remark or other dose. Calls come from the whole dose curve; as a rule, active = well fitted curve in the direction sought with a large enough effect; inconclusive = small, poorly fitted or top-dose-only effect, or another doubt; inactive = no such curve, though single readings can be large; an effect the other way counts as inactive or inconclusive.

CCC(C=C[C@@H]1OC(=O)C=C[C@H]1C)=C[C@H](C)CC=CC(C)=C[C@@H](C)C(=O)[C@@H](C)[C@H](O)[C@@H](C)CC(C)=CC(=O)O was read as GLA spleen mod 3%[3.15 µM], GLA inh pH 4.5 -2 and HTT ATP protect -264%[1.9 µM].
`O=C(c1ccco1)N1CCN(C(=O)c2cnn3c2NC(c2cccs2)CC3C(F)(F)F)CC1` (configuration not stated) gave GLA spleen mod -9%, HttQ103 aggreg -24%, GLA inh pH 4.5 -3 and HTT ATP protect -24%[0.074 µM].
CC(=O)Nc1ccc(Oc2cnc3ccccc3n2)cc1 was read as GLA spleen mod -5%, HttQ103 aggreg 11µM*, GLA inh pH 4.5 3 and HTT ATP protect 23%.
Screening CC1=C(C(=O)OC(C)C)C(c2cccc([N+](=O)[O-])c2)C(C(=O)OC2CN(C(c3ccccc3)c3ccccc3)C2)=C(N)N1 (configuration not stated) returned HttQ103 aggreg -18% and HTT ATP protect -41%.
Screening CC1(C)CC(NCCN2CCN(C3=CC(=C(C#N)C#N)CC(C)(C)C3)CC2)=CC(=C(C#N)C#N)C1 returned GLA spleen mod 0%, HttQ103 aggreg -11%, GLA inh pH 4.5 -21 and HTT ATP protect -46%.
Cc1ccc(S(=O)(=O)Nc2cccc3ccc[n+](C)c23)cc1 was read as GLA spleen mod 6%.
For COc1ccc(N(C(=O)CCl)C(C(=O)NC2CCCCC2)c2cccnc2)cc1 (configuration not stated) the results were GLA spleen mod -8%, HttQ103 aggreg 22µM*, GLA inh pH 4.5 4 and HTT ATP protect -72%[10 µM].
O=c1c(-c2ccccc2)nc2cnc(N3CCOCC3)nc2n1Cc1ccc(F)cc1 was read as GLA spleen mod 0% and HTT ATP protect -23%.
Screening Cc1cccc(NC(=O)c2c(-c3ccccc3)noc2C)n1 returned GLA spleen mod 9%, HttQ103 aggreg -9%, GLA inh pH 4.5 -1 and HTT ATP protect 2.2µM*.
CNC(=O)CN1C(=O)C2C3C=CC(C3)C2C1=O (configuration not stated) was read as GLA spleen mod 0%, HttQ103 aggreg 9%, GLA inh pH 4.5 -7 and HTT ATP protect 18%[10 µM].
Screening CN1/C(=C\C(=O)c2cncc(Br)c2)C(C)(C)c2ccccc21 returned GLA spleen mod 2%, HttQ103 aggreg 16µM*, GLA inh pH 4.5 -12 and HTT ATP protect 7%[10 µM].
For CCC[C@@H]1C[C@@]1(CCC)[C@@H](NC(=O)Oc1ccccc1)c1ccc(C(=O)OC)cc1 the results were GLA spleen mod -1%, GLA inh pH 4.5 -3 and HTT ATP protect -2%.
For CC(=O)c1cccc(NC(=O)NNC(=O)c2ccc(Cl)cc2Cl)c1 the results were GLA spleen mod 2%, HttQ103 aggreg 11µM*, GLA inh pH 4.5 6 and HTT ATP protect -23%.
For CSc1nc2ccccc2n1Cc1c(Cl)cccc1Cl the results were GLA spleen mod 5%, HttQ103 aggreg 11µM*, GLA inh pH 4.5 0 and HTT ATP protect -29%.
For O=C(CCN1C(=O)COc2ccccc21)NCCCN1CCN(c2ccccc2F)CC1 the results were GLA spleen mod 6%, HttQ103 aggreg 3.2µM*, GLA inh pH 4.5 0 and HTT ATP protect -34%.
CCCCCS(=O)(=O)CCCCCCCCCCn1c(-c2ccc(O)cc2)c(C)c2cc(O)ccc21 was read as GLA spleen mod 6%, GLA inh pH 4.5 1 and HTT ATP protect -148%.
Screening N#Cc1cccc(CS(=O)(=O)c2nc3ccccc3s2)c1 returned GLA spleen mod 5% and GLA inh pH 4.5 -2.
For CCOC(=O)CCN1C(=O)[C@H]2[C@H]3[C@H](O)[C@H](O)C/C(=N/OCC(C)C)[C@@H]3CC[C@@H]2C1=O the results were GLA spleen mod -2%[17.5 µM] and HTT ATP protect 1%[10 µM].
N#Cc1cc(Cl)c(N2CCOCC2)cc1C#N was read as GLA spleen mod 7%, HttQ103 aggreg 14%, GLA inh pH 4.5 6 and HTT ATP protect -6%.
`CC(C)(C)c1ccc(-c2cn(-c3ccc(Br)cc3)c3[n+]2CCCS3)cc1` gave GLA spleen mod -4%, HttQ103 aggreg 1.3µM*, GLA inh pH 4.5 7 and HTT ATP protect -39%[10 µM].
`CN(c1ncnc(N)c1[N+](=O)[O-])C1CCS(=O)(=O)C1` (configuration not stated) gave GLA spleen mod 2%, HttQ103 aggreg 4.5µM*, GLA inh pH 4.5 -19 and HTT ATP protect -12%.
`O=C(N/N=C/c1ccccc1)c1c(O)c2ccccc2[nH]c1=O` gave GLA spleen mod 0%, HttQ103 aggreg 22µM*, GLA inh pH 4.5 5 and HTT ATP protect 12%[10 µM].
For CNc1nc(SCc2ccccc2Cl)nc2c1CCCC2 the results were GLA spleen mod 5%, HttQ103 aggreg 10µM*, GLA inh pH 4.5 -12 and HTT ATP protect -22%[10 µM].
Screening O=C(NC1CC1)c1cc2c(s1)-c1ccccc1OC2 returned GLA spleen mod inconclusive, HttQ103 aggreg 6.3µM*, GLA inh pH 4.5 inconclusive and HTT ATP protect -29%.
`CN(C)c1ccc(/C=C/c2ccc3ccccc3[n+]2C)cc1` gave GLA spleen mod -3%, HttQ103 aggreg 2.5µM*, GLA inh pH 4.5 -6 and HTT ATP protect -71%[10 µM].
`O=C1N/C(=N\N=C\c2ccccn2)SC1Cc1cccc(SC(F)F)c1` (configuration not stated) gave GLA spleen mod 1%, HttQ103 aggreg 5.6µM*, GLA inh pH 4.5 -1 and HTT ATP protect -78%[10 µM].
Screening O=C1N/C(=N\N=C\c2cccnc2)SC1Cc1ccc(SC(F)F)cc1 (configuration not stated) returned GLA spleen mod 4%, HttQ103 aggreg 5.6µM*, GLA inh pH 4.5 -12 and HTT ATP protect -68%[10 µM].
O=C(O)c1cccc(N2C(=O)/C(=C/c3ccc(SCc4ccc(Cl)cc4)o3)SC2=S)c1 was read as GLA spleen mod 2%, HttQ103 aggreg 6%, GLA inh pH 4.5 -16 and HTT ATP protect 20µM*.
`CC(C)Nc1ncnc2c1cnn2-c1ccc(Cl)cc1` gave GLA spleen mod 7%, HttQ103 aggreg 22µM*, GLA inh pH 4.5 3 and HTT ATP protect -26%[10 µM].
CCN(CC)S(=O)(=O)c1ccc(C(=O)Nc2nnc(CSC)o2)cc1 was read as GLA spleen mod -3%, HttQ103 aggreg inconclusive, GLA inh pH 4.5 -3 and HTT ATP protect -8%.
